Screens deposited in PubChem BioAssay by several laboratories.
MEKK2wt PB1 HTS – raises or lowers MEK5 binding to wildtype human MEKK2 PB1 domain. binding response (% of control), % at 10 µM. 1.1% of 290,000 active. Q9Y2U5. bead flow cytometry, Alexa488-MEK5 binding to MEKK2 WT; actives lie on both sides. AID 1531; in the data active = binding response below about 67% or above about 130%
UBC13 inh – inhibitors of human UBC13 polyubiquitin chain formation; P61088; TR-FRET; inhibition, % at 20 µM; 0.47% of 330,000 active; AID 485273; in the data active = inhibition above about 45%, passing the limit was not always enough
MEKK2 mut-MEK5 – signal of MEK5 binding to mutant human MEKK2 PB1 domain; bead flow cytometry, Alexa488-MEK5 binding to MEKK2 mutant; percent response, % at 10 µM; 0.35% of 290,000 active; AID 1530; in the data active = percent response above about 24%, passing the limit was not always enough
MEKK3 PB1 HTS – modulators (inhibitors or enhancers) of MEK5 binding to human MEKK3 PB1 domain. bead-based flow cytometry, Alexa488-MEK5 binding to MEKK3; actives lie on both sides; 0 = blocked by unlabeled MEK5, 100 = vehicle. binding response (% of control), % at 10 µM. 1.4% of 290,000 active. AID 1529;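 active = binding response more than 3 SD above or below the average of its plate-row segment, actives on both sides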;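 also: Alexa488 bead fluorescence after subtracting the streptavidin-only scavenger bead signal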
Target sequence (Q99759 whole entry, looked up, the tested form may be a part): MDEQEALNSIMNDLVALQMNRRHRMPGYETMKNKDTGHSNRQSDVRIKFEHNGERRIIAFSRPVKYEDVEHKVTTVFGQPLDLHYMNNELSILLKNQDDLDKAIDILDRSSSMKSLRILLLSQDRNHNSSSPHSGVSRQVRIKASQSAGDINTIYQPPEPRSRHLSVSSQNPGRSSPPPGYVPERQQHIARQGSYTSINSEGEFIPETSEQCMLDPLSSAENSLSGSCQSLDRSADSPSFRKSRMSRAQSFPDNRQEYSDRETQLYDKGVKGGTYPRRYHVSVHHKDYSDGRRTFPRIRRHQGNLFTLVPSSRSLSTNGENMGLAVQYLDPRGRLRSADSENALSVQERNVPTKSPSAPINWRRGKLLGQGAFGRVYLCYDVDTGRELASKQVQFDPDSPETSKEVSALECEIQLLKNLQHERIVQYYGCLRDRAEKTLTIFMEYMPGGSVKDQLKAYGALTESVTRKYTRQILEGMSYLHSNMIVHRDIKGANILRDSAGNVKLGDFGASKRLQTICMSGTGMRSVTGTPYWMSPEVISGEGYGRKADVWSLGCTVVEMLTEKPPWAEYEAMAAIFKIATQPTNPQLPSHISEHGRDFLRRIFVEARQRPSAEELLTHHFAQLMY
MEKK2wt confirm – raises or lowers MEK5 binding to wildtype human MEKK2, retest; shares compounds with MEKK3 PB1 HTS; bead flow cytometry, Alexa488-MEK5 binding to MEKK2 WT; actives lie on both sides; binding response (% of control), % at 10 µM; 2.4% of 5,900 active; AID 1892; in the data active = binding response below about 16% or above about 210%; inactive = in between
MEKK2mut confirm – signal of MEK5 binding to mutant human MEKK2, retest; bead flow cytometry, Alexa488-MEK5 binding to MEKK2 mutant; percent response, % at 10 µM; 2% of 5,900 active; shares compounds with MEKK3 PB1 HTS; in the data active = percent response mostly above about 71%, no sharp cut-off; inactive = mostly below about 38%;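 also: higher means compound restores mutant binding toward wildtype level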
MEKK3-MEK5 inh – MEKK3-MEK5 PB1 inhibition, single concentration confirmation. 1.8% of 5,900 active. bead flow cytometry, Alexa488-MEK5 binding to MEKK3; stronger effect = lower value. AID 1894. binding response (% of control), % at 10 µM. shares compounds with MEKK3 PB1 HTS;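 active = binding response below 72% of control, or above a set upper limit, though filed actives all read lower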;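 also: 100% = DMSO only wells and 0% = binding blocked by excess unlabeled MEK5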
* marks the source's active call; other numbers are inactive results; x = no result shown; [ ] = dose if it differs, or a comment. Shown are actives, neighbours in structure and some others; about 2.3% of the full set was active somewhere.

SMILES | MEKK2wt PB1 HTS | UBC13 inh | MEKK2 mut-MEK5 | MEKK3 PB1 HTS | MEKK2wt confirm | MEKK2mut confirm | MEKK3-MEK5 inh
N#Cc1cccc(NC(=O)Cn2c3[n+](c4ccc(C(F)(F)F)cc42)CCCCC3)c1 | 117 | 15 | 0 | 69*[inhibitor] | 111 | 6 | 98
COc1ccccc1-c1ccc(NC2CCCCC2)nn1 | 83 | 12 | -8 | 81*[inhibitor] | 103 | 3 | 103
CC(C)(C)Cc1nnc(NC(=O)Cc2ccc([N+](=O)[O-])cc2)s1 | 93 | 7 | -4 | 94 | x | x | x
O=C(CN(Cc1ccc(F)cc1)C(=O)CCC(=O)Nc1nccs1)NCc1ccc(F)cc1 | 105 | 6 | 5 | 103 | x | x | x
CCOC(=O)C1=NN(C(C)=O)C2(CC(=O)N(c3cccc(C)c3)C2=O)C1 (configuration not stated) | 104 | 0 | 0 | 139* | 105 | -3 | 103
COc1ccc(-n2cc(CNCc3cnc4ccccn34)c(-c3cccc(F)c3)n2)cc1 | 170* | 18 | 59* | 106 | 151 | 41 | 116
CCC(=O)N1N=C(c2ccc(NS(C)(=O)=O)cc2)CC1c1ccc(N(C)C)cc1 (configuration not stated) | 98 | -4 | 1 | 102 | x | x | x
Cc1c(NC(=O)c2ccc3c(c2)OCO3)cccc1-c1nc2ccccc2o1 | 113 | -10 | 4 | 131* | 108 | 13 | 111
COc1ccc(-c2c(-c3ccccc3)c(C(=O)C(=O)NCCCN(C)C)n3ccc4cc(OC)c(OC)cc4c23)cc1OC | 140* | 9 | 13 | 107 | 150 | 45 | 114
NC(N)=N/N=C/c1ccc(Cl)cc1Cl | 155* | 0 | 42 | 129* | 122 | 18 | 108
COc1cccc(O)c1CN1CCC(C(=O)Nc2ccc(-c3cccc(C)c3)cc2)CC1 | 227* | 30 | 61* | 119 | 134 | 16 | 101
O=C(COC(=O)c1cccs1)Nc1cccc(Cl)c1 | x | 7 | x | x | x | x | x
CCCn1c2ccccc2c2nnc(SCc3[nH]c(=O)[nH]c3C(=O)CCCCC(=O)OCC)nc21 | 107 | -5 | 8 | 100 | x | x | x
O=C(COC(=O)CCN=C1NS(=O)(=O)c2ccccc21)NNC(=O)c1ccccc1 | x | 0 | x | x | x | x | x
Nc1c(N(CCO)C(=O)/C=C/c2ccco2)c(=O)[nH]c(=O)n1Cc1ccccc1 | 61 | -4 | -4 | 50*[inhibitor] | 99 | -8 | 102
CC(=O)N1CCN2C(=O)C1CCCC(=O)c1cc(C)ccc12 (configuration not stated) | 64 | 12 | 5 | 48*[inhibitor] | 103 | 0 | 99
CCCc1ccc(S(=O)(=O)N2CCN(C(C)C(=O)NCc3ccccc3)CC2)cc1 (configuration not stated) | x | 1 | x | x | x | x | x
Cc1ccc(C2(CCNCc3ccc(N(C)C)cc3)CCOC(C(C)C)C2)cc1 (configuration not stated) | 149* | 5 | 17 | 111 | 125 | 6 | 105
COc1cccc(C(C(=O)NCC2CCCO2)N(C(=O)Cn2nnc3ccccc32)c2ccccc2C(C)=O)c1OC (configuration not stated) | 94 | 1 | -5 | 102 | x | x | x
CN1CCN(CCCNC(=O)c2ccc(/C=C3/Sc4ccccc4N(Cc4cccc(Cl)c4)C3=O)cc2)CC1 | 224* | x | 65* | 108 | 209* | 73* | 110
CCc1nnc(NC(=O)/C=C/c2ccco2)s1 | 111 | -12 | 2 | 131* | 88 | -3 | 82
Cc1ccccc1COC(=O)CCC1=NS(=O)(=O)c2ccccc2N1 | 102 | -3 | 1 | 104 | x | x | x
Cc1ccc(CSCC(=O)NCc2cccnc2)cc1 | 107 | -6 | 0 | 137* | 93 | 1 | 95
COc1cccc(N=c2oc3ccc(OC)cc3cc2-c2nc3ccccc3[nH]2)c1 | 91 | -25 | -1 | 102 | x | x | x
Cc1ccc(NC(=O)c2nc[nH]c2C(=O)NCC(=O)OC(C)(C)C)cc1 | 103 | 6 | 0 | 85 | x | x | x
SMILES | MEKK2wt PB1 HTS | UBC13 inh | MEKK2 mut-MEK5 | MEKK3 PB1 HTS | MEKK2wt confirm | MEKK2mut confirm | MEKK3-MEK5 inh
O=C(Nc1nnc(-c2ccco2)o1)c1ccc(N2C(=O)CCC2=O)cc1 | 87 | -6 | -2 | 70*[inhibitor] | 95 | 2 | 106
O=C(O)/C=C/C(=O)N1CCN(c2cccc(Cl)c2)CC1 | 116 | 4 | 1 | 129* | 111 | 6 | 104
CC1CCC(N2CCN(S(=O)(=O)Cc3ccccc3)CC2)CC1 (configuration not stated) | 105 | 5 | -1 | 104 | x | x | x
COc1cccc(CC2(CO)CCCN(Cc3cc4ccccc4[nH]3)C2)c1 (configuration not stated) | 148* | 14 | 30 | 103 | 144 | 20 | 103
Cc1cc(C(=O)COC(=O)Cc2n[nH]c(=O)c3ccccc23)c(C)n1-c1ccc2c(c1)OCO2 | 105 | -10 | 2 | 139* | 110 | 6 | 104
CN(C)CCCN1c2ccc([N+](=O)[O-])cc2CCc2cc([N+](=O)[O-])ccc21 | 150* | -11 | 14 | 111 | 113 | 6 | 104
C=C1CC[C@H](O)C/C1=C/C=C1\CCC[C@]2(C)[C@@H]([C@H](C)/C=C/[C@H](C)C(C)C)CC[C@@H]12 | x | -26 | x | x | x | x | x
COc1ccc2nc(/C(C#N)=C\c3ccc(Oc4ccc([N+](=O)[O-])cn4)cc3)[nH]c2c1 | 98 | -29 | 0 | 90 | x | x | x
O=C(N/N=C/c1ccc(Cl)cc1Cl)c1n[nH]c2c1CCCC2 | 105 | -26 | 1 | 128* | 102 | -4 | 103
COc1cc(/C=C2\SC(=S)N(Nc3ccccc3)C2=O)ccc1O | 58 | -114 | -3 | 94 | x | x | x
CCOC(=O)CCC(NC(=O)CCC(=O)NC(CCC(=O)OCC)C(=O)OCC)C(=O)OCC (configuration not stated) | 96 | 8 | 0 | 99 | x | x | x
C=CCN(Cc1nc(-c2ccccc2)no1)C(=O)c1ccco1 | 97 | 2 | 3 | 100 | x | x | x
CCN(CC(=O)NC)S(=O)(=O)c1ccc(Br)cc1 | 112 | -5 | 24* | 109 | 101 | -4 | 98
COc1ccc(C(=O)N/N=C/c2sc(N3CCOCC3)nc2-c2ccccc2)cc1OC | 79 | 11 | -10 | 97 | x | x | x
Cc1ccc(/C(C#N)=C\c2ccc(N3CCOCC3)o2)cc1 | 105 | -52 | 3 | 108 | x | x | x
COc1ccccc1C#Cc1ccc2c(=O)c3ccccc3n(C)c2c1 | 66*[inhibitor] | -23 | -9 | 91 | 86 | -9 | 94
Cc1[nH]c2ccccc2c1C(=O)CN1CCN(c2ccc(Cl)cc2)CC1 | 104 | 6 | 1 | 103 | x | x | x
CC(=O)c1ccc(NC(=O)CSc2ccc(-c3ccc4c(c3)OCO4)nn2)cc1 | 103 | 5 | 0 | 130* | 106 | 7 | 107
CCOc1cccc(-c2nnc3n2N=C(c2cc(OC)ccc2OC)CS3)c1 | 112 | 3 | 6 | 113 | x | x | x
Cc1ccc(NC(=O)c2ccc(CN3CCN(C)CC3)cc2)cc1Nc1nccc(-c2cccnc2)n1 | x | 18 | x | 115 | x | x | 103
